In the library only some 8.1% were active in any assay of this set; here they are far more common.
Hedgehog inh: Sonic Hedgehog pathway inhibition. inhibition, % (concentration not given with the values). Shh-LIGHT2 Gli-luciferase reporter, 30 h. hit rate 2.1% among 22,000;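 active = mean inhibition across valid replicates above about 65%, limit read from the data; inconclusive = mean under the limit, yet half or more replicates past it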;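 also: pathway switched on by Shh-conditioned medium diluted 1 in 25 in low serum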
NOMO-1 viab: STK33 inhibitor candidate reducing NOMO-1 cell viability. hit rate 7.5% among 37,000. AID 2330. inhibition, % (test concentration not listed). NOMO-1 AML viability, CellTiter-Glo luminescence, 72 h; in the data active = inhibition above about 80%; inconclusive = no clear call, values can overlap the other calls
MITF inhib: MITF inhibition; TRPM1 promoter luciferase, luminescence, 24 h; inhibition, % (concentration not given with the values); hit rate 0.28% among 37,000; in the data active = inhibition above about 85%; inconclusive = no clear call, values can overlap the other calls; inactive = below about 68%;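 also: human melanocyte line stably carrying TRPM1 promoter luciferase reporter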
PD-1 reverse act: reversal of PD-1 mediated T-cell inhibition; primary human CD4 T cells, PD-L1 beads, CellTiter-Glo 96 h; 29,000 tested, under 10 active; AID 2316; activation, % (concentration not given with the values); call rule not given here
A number is an active result; . = inactive; ? = inconclusive; / = not tested or not shown.

SMILES	Hedgehog inh	NOMO-1 viab	MITF inhib	PD-1 reverse act
O=C(CSc1ncnc2sc(-c3ccccc3)cc12)NC1CCCCC1	/	104	.	.
N=c1ccccn1CC(O)c1ccccc1 (stereo not given)	.	.	.	.
C[C@@H]1CN([C@@H](C)CO)C(=O)c2cc(NC(=O)Nc3ccc(F)cc3)ccc2O[C@@H]1CN(C)Cc1ccc(-c2ccccc2)cc1	.	115	.	.
Cc1ccc(C)c(OCC(O)CN2CCN(CCO)CC2)c1 (stereo not given)	/	.	.	.
C[C@H]1CN([C@@H](C)CO)C(=O)Cc2cc(NC(=O)Nc3ccc(C(F)(F)F)cc3)ccc2O[C@H]1CN(C)S(=O)(=O)c1cn(C)cn1	.	125	.	.
COc1cc(CC(CO)C(CO)Cc2cc(OC)c(O)c(-c3cc(CC(CO)C(CO)Cc4ccc(O)c(OC)c4)cc(OC)c3O)c2)ccc1O (stereo not given)	.	/	/	/
CC(=O)OC1COC(OC2C(O)C(C)OC(OC3C(OC4CCC5(C)C(CCC6(C)C5CC=C5C7CC(C)(C)CCC7(C(=O)O)CCC56C)C4(C)CO)OCC(O)C3O)C2O)C(O)C1OC(C)=O (stereo not given)	98	122	.	.
C[C@@H]1CN([C@H](C)CO)C(=O)c2cc(NC(=O)Cc3cn(C)c4ccccc34)ccc2O[C@H]1CN(C)Cc1ccccc1	/	.	.	/
O=C1CC(c2ccccc2)Oc2cc(O)cc(O)c21 (stereo not given)	.	.	.	.
O=C(CC1(O)C(=O)N(Cc2ccc(Cl)cc2)c2ccccc21)c1cc2ccccc2oc1=O (stereo not given)	/	120.4	.	.
C[C@H]1CN([C@@H](C)CO)C(=O)c2cc(NC(=O)Nc3ccc4c(c3)OCO4)ccc2O[C@H]1CN(C)Cc1ccncc1	/	94.6	.	.
CCN(CC(=O)Nc1ccccc1OC)S(=O)(=O)c1ccc(C)cc1	/	.	.	.
C[C@@H]1CN([C@@H](C)CO)C(=O)c2cccc(NS(=O)(=O)c3ccc(Cl)cc3)c2O[C@@H]1CN(C)C(=O)Nc1ccc(C(F)(F)F)cc1	.	121.1	88.2	.
CCn1c(SCc2nc(-c3cccs3)no2)nnc1-c1cccs1	/	.	.	.
CCn1c(SCC(=O)Nc2ccc(F)cc2)nnc1-c1cccc(Cl)c1	/	.	.	.
CC(=O)C1C(=O)C2C3c4c[nH]c5cccc(c45)CC3C(C)(C)N2C1=O (stereo not given)	.	.	.	/
Cc1ccc(S(=O)(=O)N(C)C[C@H]2Oc3ccc(NC(=O)Nc4ccc(F)cc4)cc3CC(=O)N([C@@H](C)CO)C[C@H]2C)cc1	.	.	.	.
C=C1C(=O)O[C@H]2C1CCC(=C)[C@@H]1C[C@H](OC(=O)C=C(C)C)C(=C)[C@@H]12 (stereo not given in full)	.	96.5	.	.
Cc1c(Br)c([N+](=O)[O-])nn1C(C)C(=O)N1CCOCC1 (stereo not given)	/	.	.	/
C[C@H](CO)N1C[C@H](C)[C@@H](CN(C)Cc2ccc(Oc3ccccc3)cc2)Oc2c(NC(=O)Nc3ccc(F)cc3)cccc2C1=O	?	99	.	.
C[C@@H]1CCCCO[C@@H](CN(C)Cc2ccc(C(F)(F)F)cc2)[C@@H](C)CN([C@H](C)CO)C(=O)c2cc(NS(=O)(=O)c3ccccc3)ccc2O1	/	?	.	.
C[C@H]1CN([C@@H](C)CO)C(=O)c2cc(NC(=O)Nc3ccc(F)cc3)ccc2O[C@@H]1CN(C)Cc1ccc(C(F)(F)F)cc1	.	.	.	.
C[C@H](CO)N1C[C@H](C)[C@H](CN(C)Cc2ccc(Oc3ccccc3)cc2)Oc2ccc(NC(=O)CCC(F)(F)F)cc2C1=O	.	114.2	.	.
C[C@@H]1CN([C@H](C)CO)C(=O)Cc2cc(NS(=O)(=O)c3ccc(F)cc3)ccc2O[C@H]1CN(C)Cc1ccc(C(F)(F)F)cc1	.	127	.	.
Cc1ccc(S(=O)(=O)N(C)C[C@@H]2Oc3ccc(NC(=O)Nc4ccc(F)cc4)cc3CC(=O)N([C@@H](C)CO)C[C@@H]2C)cc1	.	104.1	.	.
SMILES	Hedgehog inh	NOMO-1 viab	MITF inhib	PD-1 reverse act
COc1cccc(C(=O)Nc2cccc(OCC(=O)O)c2)c1	/	.	.	.
Cn1nc(C(C)(C)C)cc1N	.	.	.	.
O=C(CC1(O)C(=O)Nc2ccc(F)cc21)c1ccco1 (stereo not given)	/	.	.	.
Cc1noc(C)c1S(=O)(=O)N(C)C[C@H]1Oc2ccc(NC(=O)C3CC3)cc2CC(=O)N([C@H](C)CO)C[C@H]1C	.	.	.	.
CCN(CC(=O)Nc1ccc(Cl)c(C(F)(F)F)c1)S(=O)(=O)c1ccc(C)cc1	/	.	.	/
C[C@@H]1CN([C@H](C)CO)C(=O)Cc2cc(NS(=O)(=O)c3ccc(F)cc3)ccc2O[C@@H]1CN(C)Cc1ccc(Oc2ccccc2)cc1	.	115	.	.
C[C@@H]1CN([C@H](C)CO)C(=O)c2cc(NC(=O)Nc3ccc(F)cc3)ccc2O[C@H]1CN(C)Cc1ccc(-c2ccccc2)cc1	/	126	.	.
COc1cc(NC(=O)COc2ccccc2C)ccc1NC(=O)c1ccccc1Cl	/	.	.	/
C[C@H]1CN([C@@H](C)CO)C(=O)c2cccc(NC(=O)Nc3cccc4ccccc34)c2O[C@H]1CN(C)C(=O)Nc1ccc(F)cc1	.	87	.	.
Cc1ccc(-c2nnc(SCC(=O)Nc3ccccc3C(C)(C)C)n2C)cc1	/	.	.	.
CCOC(=O)c1ccc(NC(=O)CSc2nc3cc4ccccc4cc3[nH]2)cc1	/	111	.	.
CCc1cccc(OCC(=O)Nc2ccccc2C(N)=O)c1	/	.	.	.
C[C@@H]1CN([C@@H](C)CO)C(=O)Cc2cc(NC(=O)C3CCCCC3)ccc2O[C@@H]1CN(C)Cc1ccc(Oc2ccccc2)cc1	?	95	.	/
C=CCN1CCc2c(cc(O)c(O)c2Cl)C(c2ccccc2)C1 (stereo not given)	?	117.1	.	/
O=C(c1ccc(F)cc1)n1nc(-c2ccc(Cl)cc2)nc1NCc1ccco1	/	104.0	.	.
CC(C)Cc1nc(SC(C)C(=O)Nc2ccc(Cl)cc2)n[nH]1 (stereo not given)	/	.	.	.
C[C@@H]1CN([C@H](C)CO)C(=O)c2cccc(NC(=O)Nc3ccc4c(c3)OCO4)c2O[C@@H]1CN(C)Cc1ccc(C(=O)Nc2ccccc2N)cc1	/	139.9	.	.
COc1ccc(CN(C)C[C@H]2Oc3c(NC(=O)Nc4ccc(OC)cc4)cccc3C(=O)N([C@@H](C)CO)C[C@@H]2C)cc1	.	.	.	/
N#Cc1cc2c(nc1SCC(=O)Nc1cccc(F)c1)CCCC2	/	92	.	/
C=CCn1c2ccccc2c2nnc(SCc3ccc([N+](=O)[O-])cc3)nc21	/	.	.	.
COc1cc(CCC(O)CC(=O)CCc2ccc(O)cc2)ccc1O (stereo not given)	.	/	/	/
CCOC(=O)Nc1cccc(NC(=O)CC2c3ccccc3Oc3ccccc32)c1	/	.	89	.
COC(=O)C1=CN(C23CC4CC(CC(C4)C2)C3)C=C(C(=O)OC)C1c1cccc(OC)c1	.	109.1	.	.
CCCOc1ccc2nc(NC(=O)OC)[nH]c2c1	.	104	.	/

Bioassay records from PubChem BioAssay.
